The results in this text go back to PubChem BioAssay AID2284146 (EPA ToxCast).

Each structure is given as a SMILES string. Calls of active or inactive are those of the source. How the source made its calls: active means hit-call score of the fitted dose curve at least 0.9, where 1 is the maximum; inactive means score below 0.9.

Chain of human Adrenoceptor alpha2A Antagonism, ADRA2A (gene 150) (P08913 whole entry, looked up): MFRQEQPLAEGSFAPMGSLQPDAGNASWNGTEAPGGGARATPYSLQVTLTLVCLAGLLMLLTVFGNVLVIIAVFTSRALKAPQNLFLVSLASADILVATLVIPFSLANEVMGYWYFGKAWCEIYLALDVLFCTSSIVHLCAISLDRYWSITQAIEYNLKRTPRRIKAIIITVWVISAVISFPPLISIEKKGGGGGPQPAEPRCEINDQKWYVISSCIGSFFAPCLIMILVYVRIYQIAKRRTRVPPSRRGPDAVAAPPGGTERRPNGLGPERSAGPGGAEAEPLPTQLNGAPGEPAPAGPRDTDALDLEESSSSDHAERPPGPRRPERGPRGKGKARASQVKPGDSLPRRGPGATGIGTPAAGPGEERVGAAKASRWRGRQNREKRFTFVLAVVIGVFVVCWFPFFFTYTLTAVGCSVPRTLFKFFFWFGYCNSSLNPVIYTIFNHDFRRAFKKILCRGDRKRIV

For this assay, the target named is human Adrenoceptor alpha2A Antagonism, ADRA2A (gene 150) (UniProt P08913). The assay is described as follows: ERF_TW_GPCR_hADRA2A: Eurofins (ERF) G Protein-Coupled Receptor (GPCR) Radioligand Binding LeadHunter Assay for human Adrenoceptor alpha2A Antagonism. As for the experimental part:
ERF_TW_GPCR_hADRA2A is a biochemical, single-readout assay that uses extracted gene-proteins in a cell-free assay. Measurements were taken 1 hour after chemical dosing in a 96-well plate. See alpha2A Human Adrenoceptor GPCR Binding (Antagonist Radioligand) Assay, Panlabs.ERF_TW_GPCR_hADRA2A is an assay component calculated from the ERF_TW_GPCR_hADRA2A assay. It is designed to measure radioligand binding using a type of binding reporter as detected by scintillation counting with radiometry technology.Data from the assay component ERF_TW_GPCR_hADRA2A was analyzed at the assay endpoint, ERF_TW_GPCR_hADRA2A, in the positive analysis fitting direction relative to DMSO as the negative control and baseline of activity. Using a type of binding reporter, loss-of-signal activity can be used to understand changes in radioligand binding as they relate to gene ADRA2A. To generalize the intended target to other relatable targets, this assay endpoint is annotated to the gpcr intended target family, where the subfamily is adrenoceptor.
Human recombinant adrenergic alpha2A receptors expressed in CHO-K1 cells are used in modified Tris-HCl buffer pH 7.4. A 2 ug aliquot is incubated with 1.5 nM [3H]Rauwolscine for 60 minutes at 25C. […] Receptors are filtered and washed, the filters are then counted to determine [3H]Rauwolscine specifically bound. […]
`O=C(/C=C/c1ccc(O)cc1)CC(=O)/C=C/c1ccc(O)cc1`: the concentration at half-maximal activity (AC50) (commonly the midpoint of the concentration-response curve, whichever way the signal moves) is 1.14 µM (active).
